# Data as given in the supplement of paper PMC10127200.
# Where a name gives a salt, the structure may show the parent alone.
# How the values were obtained:
# Experiment in all cases: Euclidean distance of Cell Painting phenotypic profile (signed KS, 77 features) to DMSO centroid (dimensionless distance); 5 or 10 uM (library dependent); higher = stronger phenotypic change vs DMSO (phenoactivity)
# Settings in all cases: 48 h
# 786-O = test system: 786-O
# How it was run: (§1)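 Harmony extracted 77 features from 20X confocal images (9 fields/well) of stained cells, scoring each as a signed Kolmogorov-Smirnov statistic against same-plate vehicle wells. The cells, five cancer lines and a healthy fibroblast line, had received library compounds for 48 h at 10 or 5 uM depending on library, with 0.1% DMSO final. Phenoactivity is the Euclidean distance from each plate-position-corrected, correlation-weighted, top-dose replicate-averaged profile to the median vehicle profile.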
# A549 = test system: A549
# How it was run: as §1
# DU145 = test system: DU145
# How it was run: as §1
# FB = test system: FB
# How it was run: as §1
# HEPG2 = test system: HEPG2
# How it was run: as §1
# OVCAR4 = test system: OVCAR4
# How it was run: as §1
Structure (SMILES),Euclidean distance (786-O),Euclidean distance (A549),Euclidean distance (DU145),Euclidean distance (FB),Euclidean distance (HEPG2),Euclidean distance (OVCAR4)
O=C1CN(/N=C/c2ccc([N+](=O)[O-])o2)C(=O)N1 [Nitrofurantoin],1.11,0.86,1.02,0.744,0.699,0.831
COc1ccc(C(=O)Nc2sc3c(c2C(N)=O)CCCC3)cc1OC,1.04,2.61,1.02,0.845,0.747,2.82
Cc1nnc(SCC2=C(C(=O)O)N3C(=O)[C@@H](NC(=O)Cn4cnnn4)[C@H]3SC2)s1 [Cefazolin Sodium],0.929,0.587,0.958,0.961,1.06,1.27
CC(C)n1nc(-c2ccc3oc(N)nc3c2)c2c(N)ncnc21,3.74,3.47,2.16,5.4,2.31,3.52
C[C@]12CCC(=O)C=C1CC[C@@H]1[C@@H]2C(=O)C[C@@]2(C)[C@H]1CC[C@]2(O)C(=O)CO [Cortisone],1.73,0.941,1.11,1.27,0.411,1
CC[C@H]1OC(=O)[C@H](C)[C@@H](O[C@H]2C[C@@](C)(OC)[C@@H](O)[C@H](C)O2)[C@H](C)[C@@H](O[C@@H]2O[C@H](C)C[C@H](N(C)C)[C@H]2O)[C@](C)(O)C[C@@H](C)CN(C)[C@H](C)[C@@H](O)[C@]1(C)O [Azithromycin Dihydrate],1.29,1.33,1.5,1.18,1.71,1.15
CNC(=O)[C@H](Cc1c[nH]c2ccccc12)NC(=O)[C@@H](CC(=O)NO)CC(C)C [Ilomastat (GM6001. Galardin)],1.02,1.06,1.22,0.836,0.633,1.3
COc1ccc(-c2oc3c(CC=C(C)C)c(O[C@@H]4O[C@H](CO)[C@@H](O)[C@H](O)[C@H]4O)cc(O)c3c(=O)c2O[C@@H]2O[C@@H](C)[C@H](O)[C@@H](O)[C@H]2O)cc1 [Icariin],0.632,0.62,0.973,0.818,0.96,0.993
Oc1ccc(Nc2nc(-c3ccc(Cl)cc3)cs2)cc1,1.72,2.03,1.54,2.15,2.49,1.41
CCOC(=O)c1ccc(C#Cc2ccc3c(c2)C(C)(C)CCS3)nc1 [Tazarotene],1.01,1.14,0.728,2.31,0.556,1.27
Nc1nc(O)c2ncn(CCC(CO)CO)c2n1 [Penciclovir],0.815,0.334,0.816,0.496,0.404,1.17
C[C@@H]1O[C@@H]1P(=O)(O)O [Fosfomycin Disodium],1.44,0.52,0.647,0.793,0.716,0.92
COCC(=O)NC/C=C/c1ccc2ncnc(Nc3ccc(Oc4ccc(C)nc4)c(C)c3)c2c1,0.785,1.34,1.13,0.952,0.896,0.777
C=CC(=O)N1CCC[C@@H](n2nc(-c3ccc(Oc4ccccc4)cc3)c3c(N)ncnc32)C1,1.76,2.16,2.61,2.35,1.42,2.38
O=C(O)c1ccc(-n2nc(-c3ccccc3O)nc2-c2ccccc2O)cc1 [Deferasirox],2.29,2.01,1.82,2.5,1.64,1.99
CC(C)Cc1ccc(C(C)C(=O)OCc2ccccn2)cc1 (centres undefined) [Ibuprofen piconol],1.39,0.595,0.983,0.788,0.518,1.2
OC(CCN1CCCC1)(c1ccccc1)C1CCCCC1 (centres undefined) [Procyclidine HCl],0.828,0.891,0.562,1.87,1.33,0.869
CCOC(=O)[C@H](CCc1ccccc1)N[C@@H](C)C(=O)N1C(=O)N(C)C[C@H]1C(=O)O [Imidapril HCl],0.604,0.657,0.965,1.1,1.55,1.05
CC(C)c1cc(C(=O)N2Cc3ccc(CN4CCN(C)CC4)cc3C2)c(O)cc1O,3.5,2.81,3.91,2.97,2.99,2.89
CC[C@H](Nc1ncnc2[nH]cnc12)c1oc2ccccc2c(=O)c1-c1cccc(F)c1 [Tenalisib (RP6530)],0.975,0.66,0.791,1.47,0.466,0.678
COc1ccc(Cl)cc1C(=O)NCCc1ccc(S(=O)(=O)NC(=O)NC2CCCCC2)cc1 [Glyburide],1.1,0.731,1.49,1.27,2.08,1.32
Cc1ccccc1-c1cc(N2CCN(C)CC2)ncc1N(C)C(=O)C(C)(C)c1cc(C(F)(F)F)cc(C(F)(F)F)c1 [Netupitant],1.35,0.761,0.595,0.999,1.23,1.4
CCCCOc1ccc(C(=O)CCN2CCCCC2)cc1 [Dyclonine HCl],1.45,0.937,1.42,0.997,1.96,0.828
O=C(/C=C/c1ccc(O)c(O)c1)O[C@@H]1C[C@](O)(C(=O)O)C[C@@H](O)[C@H]1O [Chlorogenic Acid],1.05,1.05,1.38,1.17,1.21,1.15
CCOC(=O)c1ccc(O)cc1 [Ethylparaben],0.729,0.362,0.901,0.865,0.385,1.31

Structure (SMILES),Euclidean distance (786-O),Euclidean distance (A549),Euclidean distance (DU145),Euclidean distance (FB),Euclidean distance (HEPG2),Euclidean distance (OVCAR4)
Oc1ccc(C2CNCCc3c2cc(O)c(O)c3Cl)cc1 (centres undefined) [Fenoldopam mesylate],1.43,1.07,0.768,0.976,1.19,0.867
O=C(O)CCNC(=O)c1ccccc1 [Betamipron],0.807,1.17,1.01,0.869,0.988,1.34
COc1ccc(-c2cc(=O)c3c(O)c(OC)c(O)cc3o2)cc1OC [Eupatilin],1.61,1.04,1.76,1.51,1.35,0.872
O=C(O)Cc1cccc(OCCCN(Cc2cccc(C(F)(F)F)c2Cl)CC(c2ccccc2)c2ccccc2)c1,1.18,0.78,0.825,1.32,0.721,0.79
COC(=O)c1ccc2c(c1)NC(=O)/C2=C(\Nc1ccc(N(C)C(=O)CN2CCN(C)CC2)cc1)c1ccccc1 [Nintedanib (BIBF 1120)],3.7,4.29,2.53,4.05,2.66,3.01
CCC/N=C1\S/C(=C\c2ccc(OC[C@H](O)CO)c(Cl)c2)C(=O)N1c1ccccc1C [Ponesimod],1.96,1.39,0.669,1,1.32,1.26
COC(=O)[C@@H]1CC2=CC(=O)CC[C@]2(C)[C@@]23O[C@@H]2C[C@@]2(C)[C@@H](CC[C@@]24CCC(=O)O4)[C@H]13 [Eplerenone],1.18,0.666,0.81,0.974,1.38,0.746
CCCN1CCCC[C@H]1C(=O)Nc1c(C)cccc1C [Ropivacaine Mesilate],0.655,0.72,1.14,0.717,0.914,0.946
Nc1nccs1 [Aminothiazole],0.905,1.79,2.14,1.92,0.971,1.9
CC(C)(Oc1ccc(C(=O)c2ccc(Cl)cc2)cc1)C(=O)O [Choline Fenofibrate],0.954,0.724,0.985,1.28,0.32,0.848
C=C(c1ccc(C(=O)O)cc1)c1cc2c(cc1C)C(C)(C)CCC2(C)C [Bexarotene],2.33,2,1.58,1.39,1.63,1.48
CNC(CC(=O)O)C(=O)O [NMDA (N-Methyl-D-aspartic acid)],0.691,1.26,0.677,0.867,0.901,0.706
CCN(CC)CCOCCOC(=O)C1(c2ccccc2)CCCC1 [Pentoxyverine Citrate],0.795,0.55,0.661,0.588,0.353,0.939
CC[C@H](C)C[C@H](C)CCCCCCCCC(=O)N[C@H]1C[C@@H](O)[C@@H](NCCN)NC(=O)[C@@H]2[C@@H](O)CCN2C(=O)[C@H]([C@H](O)CCN)NC(=O)[C@H]([C@H](O)[C@@H](O)c2ccc(O)cc2)NC(=O)[C@@H]2C[C@@H](O)CN2C(=O)[C@H]([C@@H](C)O)NC1=O [Caspofungin Acetate],2.18,0.866,1.51,2.42,1.15,1.86
Cc1c(-c2ccc(-c3ccccc3F)cc2)nc2ccc(F)cc2c1C(=O)O [Brequinar],1.61,1.46,0.974,0.698,1.44,1.45
OCCOCCN1CCN(C(c2ccccc2)c2ccc(Cl)cc2)CC1 (centres undefined) [Hydroxyzine 2HCl],1.32,0.879,1.07,0.804,1.04,1.17
Oc1ccc(OC2CCCCO2)cc1 (centres undefined) [Deoxyarbutin],1.11,0.699,1.16,1.24,1.02,1.45
C[C@@H](O)[C@H]1C(=O)N2C(C(=O)[O-])=C(SC3Cn4cnc[n+]4C3)[C@H](C)[C@H]12 (some centres undefined) [Biapenem],1.35,0.934,1.14,1.22,1.02,0.838
CO/N=C1\C[C@]2(C[C@@H]3C[C@@H](C/C=C(\C)C[C@@H](C)/C=C/C=C4\CO[C@@H]5[C@H](O)C(C)=C[C@@H](C(=O)O3)[C@]45O)O2)O[C@H](/C(C)=C/C(C)C)[C@H]1C [Moxidectin],3.17,2.11,2.44,1.21,0.757,1.63
OCCN1CCN(CC/C=C2/c3ccccc3Sc3ccc(C(F)(F)F)cc32)CC1 [Flupenthixol dihydrochloride],1.63,2.21,1.71,2.52,2.68,2.01
Cc1nc(-c2ccc(OCC(C)C)c(C#N)c2)sc1C(=O)O [Febuxostat],0.758,0.915,0.667,0.514,0.375,0.978
Oc1c(I)cc(Cl)c2cccnc12 [Clioquinol],1.29,1.03,1.05,1.37,0.894,1.24
N#C/C(=C\c1ccc(O)c(O)c1)C(=O)NCc1ccccc1 [AG-490 (Tyrphostin B42)],1.55,1.52,1.17,1.34,0.804,0.729
CCC(=O)O[C@H]1[C@H](O[C@@H]2[C@@H](C)[C@H](O[C@H]3C[C@@](C)(OC)[C@@H](O)[C@H](C)O3)[C@@H](C)C(=O)O[C@H](CC)[C@@](C)(O)[C@H](O)[C@@H](C)C(=O)[C@H](C)C[C@@]2(C)O)O[C@H](C)C[C@@H]1N(C)C [Erythromycin estolate],0.939,1.04,1.77,1.82,0.988,1.19
